Data on 39 compounds can be found in ChEMBL document CHEMBL4513146, “CO-ADD screening of Karazin Kharkiv National University (Ukraine) compounds”.

Measured potencies and affinities stand elsewhere.

One assay deals with Klebsiella pneumoniae. The following applies: Concentration 32 ug.mL-1;; ASSAY_TEST Inhibition of Bacterial Growth; detection method Absorption (OD600); MEDIA CAMHB; plate type 384well; NBS; CORNING #3640; time 18 hr.
Take `COc1ccc(NC(=O)Cn2nc3ccc(-c4ccccc4)nn3c2=O)cc1OC`: the Inhibition (commonly the drop in the measured response relative to a control, in per cent) is on record as -3.16%.
Still for that read-out and setting: next, `Cc1ccc(NC(=O)Cn2nc3c4cc(-c5ccc(Cl)cc5)nn4ccn3c2=O)cc1F`: 4.91%; `CCOC(=O)c1ccccc1NC(=O)Cn1nc2c(Sc3ccccc3)nccn2c1=O`: 9.77%.
The same measure, in the same setting: for `C=Cc1ccc(CSc2nnc3c(=O)n(-c4ccc(F)cc4)ccn23)cc1` the value was 9.66%.
On the same count and under the same terms, next, `O=c1c2sccc2n2c(=O)n(Cc3ccc(Cl)cc3)nc2n1Cc1cccs1`: -1.66%; `O=C(Cn1nc2ccc(-c3ccccc3)nn2c1=O)Nc1ccc(Cl)c(C(F)(F)F)c1`: 4.19%.
For the compound `COc1ccc(NC(=O)CSc2nnc3ccc(C(=O)Nc4cccc(F)c4)cn23)cc1`, the Inhibition is 4.36%.
Still for that read-out and setting: next, `O=C(CCc1nnc2c(N3CCCCC3)nc3ccccc3n12)NCc1ccccc1Cl`: 12.77%.
Same read-out and setting: next, `COc1ccc(-c2cc3c4nnc(SCC(=O)NCc5ccccc5Cl)n4ccn3n2)cc1`: 6.77%.
Take `Cc1ccc(CN(c2ccccc2)S(=O)(=O)c2ccc3nncn3c2)cc1`: the Inhibition was -1.94%.

In another assay the test system is Candida albicans. The following applies: Concentration 32 ug.mL-1; ASSAY_TEST Inhibition of Fungal Growth; detection method Absorption (OD530).
As for `Cc1cc2nn(CC(=O)NCc3ccco3)c(=O)n2c(Nc2ccc(C)c(F)c2)n1`, the Inhibition worked out at 7.51%.
On the same count and under the same terms, next, `CCOc1ccc(-n2ccn3c(SCC(=O)c4ccc(F)cc4)nnc3c2=O)cc1`: 2.02%; `COc1ccc(NC(=O)Cn2nc3c4cc(-c5ccc(C)c(C)c5)nn4ccn3c2=O)cc1OC`: 0.2%; `O=C(Cn1nc2c(SCc3ccccc3)nccn2c1=O)NCc1ccc(Cl)cc1`: 1.33%.
On the same count and under the same terms, for `Cc1ccc(NC(=O)Cn2nc3c(Oc4ccccc4)nccn3c2=O)c(Cl)c1` the value was -1.78%; for `O=C(Cn1nc2c3sc(N4CCCC4)nc3ncn2c1=O)Nc1cccc(Br)c1`, 3.98%; for `Cc1ccc(NC(=O)Cn2nc3c(Sc4ccccc4)nccn3c2=O)c(Br)c1`, 22.67%.
With `COc1cccc(Oc2nccn3c(=O)n(CC(=O)Nc4ccc(OC)c(Cl)c4)nc23)c1`, the Inhibition came to 1.52%.
On to `CC(C)c1nnc2c(SCC(=O)Nc3ccccc3Br)nc3ccccc3n12`, for which the Inhibition stood at 4.2%.
Same read-out and setting: for `COC(=O)c1ccccc1NC(=O)Cn1nc2c(Oc3cccc(OC)c3)nccn2c1=O` the value was 1.71%.
Same read-out and setting: for `CCN(C(=O)Cn1nc2cc(C)nc(Nc3ccc(C)c(F)c3)n2c1=O)c1ccccc1` the value was 0.56%; for `Cc1cc(C)cc(N(Cc2c(F)cccc2Cl)S(=O)(=O)c2cccn3cnnc23)c1`, 3.71%; for `CC(C)c1ccc(NC(=O)Cn2nc3c(N4CCCC4)nccn3c2=O)cc1`, 2.06%.
Same read-out and setting: for `CCc1ccc(N(Cc2ccc(F)cc2)S(=O)(=O)c2cccn3c(CC)nnc23)cc1` the value was 33.96%.
With `O=C(NCc1ccccc1)c1ccc2nn(CC(=O)N3CCN(c4ccc(F)cc4)CC3)c(=O)n2c1`, the Inhibition is on record as 5.32%.
Same read-out and setting: for `COc1ccc(NC(=O)Cn2nc3ccc(SCc4ccc(Cl)cc4)nn3c2=O)cc1` the value was 48.76%.
The same measure, in the same setting: for `O=C(CSc1nnc2c(=O)n(-c3ccc(F)cc3)ccn12)N1CCN(c2ccc(F)cc2)CC1` the value was -0.55%; for `Cc1ccc2c(c1)N(C(=O)Cn1nc3ccc(S(=O)(=O)C(C)(C)C)nn3c1=O)CCO2`, 0.51%; for `COc1cccc(CNC(=O)Cn2nc3c4cc(-c5cc(C)ccc5C)nn4ccn3c2=O)c1OC`, -1.47%.
Still for that read-out and setting: for `COc1cccc(N(Cc2ccc(F)cc2)S(=O)(=O)c2ccc3nncn3c2)c1` the value was 1.11%; for `Cc1ccc(NC(=O)Cn2c(=O)c3nnc(C(C)C)n3c3ccccc32)cc1C`, 4.79%.
`O=C(CSc1nc2ccccc2n2cnnc12)NCc1ccccc1Cl`: the Inhibition stood at 0.3%.
For the compound `CCc1nnc2c(=O)n(CC(=O)Nc3cccc(C#N)c3)c3ccccc3n12`, the Inhibition is recorded as 5.47%.
Same read-out and setting: for `Cc1ccc(C)c(Cn2nc3c(=O)n(-c4ccc(C)c(C)c4)ccn3c2=O)c1` the value was 1.95%; for `Cc1cc2nn(CC(=O)N3CCOCC3)c(=O)n2c(Nc2ccc(C)c(F)c2)n1`, 1.38%; for `CCCc1nnc2c(=O)n(CC(=O)Nc3cccc(C#N)c3)c3ccccc3n12`, -0.31%.
Turning to `COc1ccc(-c2cc3c4nnc(SCC(=O)Nc5ccc(C)c(F)c5)n4ccn3n2)cc1`, the Inhibition is on record as 19.06%.
The same measure, in the same setting: for `COC(=O)c1ccccc1NC(=O)Cn1nc2c3cc(-c4ccc(OC)cc4)nn3ccn2c1=O` the value was 0.77%.
As for `CCCCn1c(=O)c2sccc2n2c(=O)n(CC(=O)NC(C)CC)nc12` (centres undefined), the Inhibition is recorded as 3.27%.
Still for that read-out and setting: for `COc1ccc(NC(=O)Cn2nc3ccc(-c4ccccc4)nn3c2=O)cc1OC` the value was 3.57%; for `Cc1ccc(NC(=O)Cn2nc3c4cc(-c5ccc(Cl)cc5)nn4ccn3c2=O)cc1F`, -0.67%.
For the compound `CCOC(=O)c1ccccc1NC(=O)Cn1nc2c(Sc3ccccc3)nccn2c1=O`, the Inhibition is -1.59%.
On the same count and under the same terms, next, `C=Cc1ccc(CSc2nnc3c(=O)n(-c4ccc(F)cc4)ccn23)cc1`: 4.46%.
On the same count and under the same terms, next, `O=c1c2sccc2n2c(=O)n(Cc3ccc(Cl)cc3)nc2n1Cc1cccs1`: 32.28%; `O=C(Cn1nc2ccc(-c3ccccc3)nn2c1=O)Nc1ccc(Cl)c(C(F)(F)F)c1`: 14.71%.
In the case of `COc1ccc(NC(=O)CSc2nnc3ccc(C(=O)Nc4cccc(F)c4)cn23)cc1`, the Inhibition was 3.08%.
Same read-out and setting: for `O=C(CCc1nnc2c(N3CCCCC3)nc3ccccc3n12)NCc1ccccc1Cl` the value was 4.01%; for `COc1ccc(-c2cc3c4nnc(SCC(=O)NCc5ccccc5Cl)n4ccn3n2)cc1`, 1.79%; for `Cc1ccc(CN(c2ccccc2)S(=O)(=O)c2ccc3nncn3c2)cc1`, -3.84%.
